This is a sample that favours compounds with a hit; in the whole collection about 7.4% have one here.
FLuc modulator: firefly luciferase modulation, counter-screen for miR-21 project; actives 6.9% (n = 360,000); Potency, µM (highest dose often 57.5 µM), for the others: at the top dose activity change, negative = inhibition, most hits filed as inhibitors; purified FLuc, Km substrates, luminescence inhibition;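 further: plate controls were vehicle for no effect and reference inhibitor for full effect; nearly all actives have a fitted effect of over 55% in size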
Target sequence (P08659 whole entry, looked up): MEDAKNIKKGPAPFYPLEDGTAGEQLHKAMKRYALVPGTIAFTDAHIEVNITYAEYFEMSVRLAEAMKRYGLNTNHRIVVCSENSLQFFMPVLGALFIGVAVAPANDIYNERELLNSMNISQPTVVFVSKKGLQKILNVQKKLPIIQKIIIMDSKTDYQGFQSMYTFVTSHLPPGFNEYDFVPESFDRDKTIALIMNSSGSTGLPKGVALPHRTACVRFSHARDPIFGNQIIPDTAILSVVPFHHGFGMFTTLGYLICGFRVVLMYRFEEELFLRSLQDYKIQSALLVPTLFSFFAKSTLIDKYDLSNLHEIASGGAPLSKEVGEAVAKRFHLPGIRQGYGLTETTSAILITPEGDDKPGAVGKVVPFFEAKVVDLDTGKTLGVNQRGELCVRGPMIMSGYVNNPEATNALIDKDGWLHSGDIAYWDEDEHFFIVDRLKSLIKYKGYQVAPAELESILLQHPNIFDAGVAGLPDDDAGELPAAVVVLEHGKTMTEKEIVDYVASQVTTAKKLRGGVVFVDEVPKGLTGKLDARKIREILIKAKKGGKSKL
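Purified P. pyralis luciferase (10nM final) with 10uM D-luciferin and 10uM ATP (Km levels) in 50mM Tris acetate pH 7.5, 10mM Mg acetate, 0.01% Tween-20, 0.05% BSA; qHTS 6-point titration, ~60 µM downward; luminescence read.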
ELG1 genotox: induces genotoxicity in HEK293T cells with luciferase-tagged ELG1; HEK293T ELG1-luciferase reporter, luminescence, 16 h; Potency, µM (series often up to 46 µM), for the others: top-dose activity change, positive = activation, actives largely listed as activators; actives 1.3% (n = 330,000); further: % of control where 0% means no effect; nearly all actives have a fitted effect of over 60% in size
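16 hr compound incubation (37 °C, 5% CO2) of HEK293T cells carrying luciferase-tagged ELG1; luciferase then measured by ONE-Glo luminescence after 30 min at RT.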
NPC1 prom act: NPC1 promoter activation; Potency, µM (highest dose often 9.22 µM), for the others: at the highest dose activation, hits mostly activators; Huh7 NPC1 promoter luciferase reporter, 24 h; actives 2.4% (n = 320,000); further: % of control where 0% means no effect; nearly all actives have a fitted effect of over 60% in size
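Luminescence read-out of NPC1 promoter-driven luciferase in stably transfected Huh7 cells; compounds delivered in DMSO and left 24 h at 37C, 5% CO2, qHTS titration format.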
SMN2 splice enh: enhancers of SMN2 splice variant expression; Potency, µM (titrated, usually from 46.1 µM), for inactives: at the top dose activity change, positive = activation, most hits filed as activators; AID 1458; HEK293 SMN2-luciferase splicing reporter, luminescence, 30-36 h; actives 2.8% (n = 210,000); further: % of control where 0% means no effect; nearly all actives have a fitted effect of over 55% in size
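HEK293 cells carry an SMN2 minigene-luciferase reporter in which exon 7 inclusion puts luciferase in frame. Cells were seeded at 2000 cells/well, attached for 10-12 hours, then exposed to compounds for 30-36 hours at 37C before ONE-Glo luminescence.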
Rab9 prom act: Rab9 promoter activation | Huh7 Rab9 promoter-luciferase reporter, luminescence, 24 h | Potency, µM (series often up to 9.22 µM), inactives show top-dose activation, negative = inhibition, hits mostly activators | actives 2.8% (n = 320,000) | AID 485297; further: % of control where 0% means no effect; nearly all actives have a fitted effect of over 60% in size
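Luminescence from Amplite-detected luciferase (10 minutes, ambient) reports Rab9 promoter activation. Before that, stable Rab9-luciferase Huh7 cells (1500/well, reduced-serum OP-MEM I plus 10% FBS) were exposed to compound for 24 hours at 37C.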
* hit, by the source's call; [ ] = dose if it differs, or a comment. The call rests on the fitted dose curve; in most records, active means well fitted curve in the direction sought with a large enough effect; inconclusive means small, poorly fitted or top-dose-only effect, or another doubt; inactive means no such curve, though single readings can be large; an effect the other way counts as inactive or inconclusive. Potency means the concentration at half of the fitted maximal effect.

Results for Cc1ccc(C(=O)Nc2nc3c(s2)CCCC3)o1 ?
FLuc modulator: 1.69µM*; ELG1 genotox: 1.16µM*; NPC1 prom act: 3.16µM*; SMN2 splice enh: 14.1µM*; Rab9 prom act: 1µM*

Results for COc1cc(OC)c2c(=O)c(-c3ccccc3)c(C)oc2c1OC ?
SMN2 splice enh: -3.9%

How did Cc1cccc(N2C(=O)C(CC(=O)Nc3ccc(F)cc3)N(C3CCCC3)C2=O)c1 (configuration not stated) do in these assays?
FLuc modulator: -1.3%

What do the screens show for `CCOc1ccc(-c2nc(CSCC(=O)NCC3CCCO3)c(C)o2)cc1` (configuration not stated)?
FLuc modulator: 16.9µM*; ELG1 genotox: -0.1%[9.26 µM]; NPC1 prom act: -0.1%; Rab9 prom act: 2.9%

How did CCOc1c(Br)cc(C2C=C(C(=O)O)Nc3ncnn32)cc1OC (configuration not stated) do in these assays?
FLuc modulator: -3.2%; SMN2 splice enh: 7.8%

Results for O=C(NCCc1ccccc1)C(=O)Nc1ccc2c(c1)OCCO2 ?
FLuc modulator: -6.5%; ELG1 genotox: inconclusive; NPC1 prom act: 29.5%; SMN2 splice enh: 20.5%; Rab9 prom act: 25.8%

Results for CCN(CC)COC(=S)S ?
SMN2 splice enh: -12.5%[9.22 µM]

Results for CCCn1c(-c2ccc[nH]c2=O)nc2cc(C)c(C)cc21 ?
FLuc modulator: 13.5µM*; ELG1 genotox: inconclusive; NPC1 prom act: 0.3%; Rab9 prom act: 19.0%

Results for CO/N=C/c1ccc(Oc2ccc(C)cc2)nc1 ?
FLuc modulator: 16.9µM*; ELG1 genotox: 15.1%; NPC1 prom act: 17.6%; SMN2 splice enh: -7.1%; Rab9 prom act: 20.3%

What do the screens show for `Cc1ccc(C(=O)O)cc1NC(=S)NC(=O)c1ccc(COc2ccccc2)cc1`?
FLuc modulator: 12µM*; ELG1 genotox: 1.2%; NPC1 prom act: 2.0%; Rab9 prom act: 6.7%

What do the screens show for `Nc1ccc(/C=C/c2ccc3ncccc3c2)cc1`?
FLuc modulator: 0.301µM*; ELG1 genotox: inconclusive; NPC1 prom act: 0.447µM*; Rab9 prom act: 0.282µM*

How did CCN(CC)c1nn2c(=O)c(C(=O)NCc3ccc(F)cc3)cnc2s1 do in these assays?
FLuc modulator: 6.0%

Results for Cc1cc(C)cc(NC(=O)N2CCc3ccccc3C2)c1 ?
FLuc modulator: 19µM*; ELG1 genotox: inconclusive; NPC1 prom act: inconclusive; Rab9 prom act: inconclusive

What do the screens show for `Cc1ccccc1CSc1ncc(CO)n1Cc1ccc(F)cc1`?
FLuc modulator: -7.0%

What do the screens show for `O=C(Nc1cc2c(cc1C(=O)O)OCCCO2)c1ccc(F)cc1F`?
FLuc modulator: 21.3µM*; ELG1 genotox: inconclusive; NPC1 prom act: -41.7%; Rab9 prom act: 24.4%

How did Cc1c(NC(=O)c2ccc3c(c2)OCO3)cccc1-c1nc2ccccc2o1 do in these assays?
FLuc modulator: 9.53µM*; ELG1 genotox: -7.7%; NPC1 prom act: -3.9%; SMN2 splice enh: -10.7%; Rab9 prom act: 0.0%

How did COc1ccc(N2CSC3=C(C#N)C(c4cc(OC)ccc4OC)CC(=O)N3C2)c(OC)c1 (configuration not stated) do in these assays?
FLuc modulator: inconclusive; ELG1 genotox: -4.6%; NPC1 prom act: 12.6%; SMN2 splice enh: -7.3%; Rab9 prom act: 14.0%

How did CCCn1c(C)nc2c(NCCCCN3CCCC3)nc(C)nc21 do in these assays?
SMN2 splice enh: 6.2%

Results for C=CCn1c(N)c(C(=O)Nc2ccccc2OC)sc1=S ?
FLuc modulator: inconclusive; ELG1 genotox: 1.9%; NPC1 prom act: -3.1%; Rab9 prom act: 24.6%

How did Cc1occc1C(=O)N/N=C/c1cccc2ccccc12 do in these assays?
FLuc modulator: 5.36µM*; ELG1 genotox: 7.3µM*; NPC1 prom act: inconclusive; Rab9 prom act: 2.24µM*

How did O=C(CCn1cnc2ccccc21)N/N=C/c1ccc(O)cc1 do in these assays?
FLuc modulator: inconclusive; ELG1 genotox: 0.7%; NPC1 prom act: -0.4%; SMN2 splice enh: -12.6%; Rab9 prom act: -4.8%

Results for CC(C)C[C@@H](CC(=O)N[C@H](CC(=O)N[C@@H]1CCNC[C@H]1C(=O)N[C@H](CC(=O)N[C@@H](CCC(=O)O)CC(=O)O)CC(C)C)C(C)C)NC(=O)[C@@H]1CNCC[C@H]1N ?
SMN2 splice enh: 12.8%

What do the screens show for `Cc1cc(N2CCCCC2)n2nc(C)c(-c3ccccc3)c2n1`?
FLuc modulator: 19µM*; ELG1 genotox: -2.1%; NPC1 prom act: 9.2%; Rab9 prom act: 7.9%

Results for CC(=O)Nc1ccc(Oc2ccc(-c3noc(C)n3)cc2)cc1 ?
FLuc modulator: -9.5%; SMN2 splice enh: 5.4%

Results for Cn1nnc2c(NCc3c(F)cccc3F)ncnc21 ?
FLuc modulator: -5.9%

How did CCOC(=O)NC(=O)/C(C#N)=C\Nc1ccc(Cl)cc1Cl do in these assays?
FLuc modulator: 13.5µM*; ELG1 genotox: 16.1%; NPC1 prom act: -22.6%; SMN2 splice enh: -8.1%; Rab9 prom act: inconclusive

Results for COc1cccc(NC(=O)C(CCSC)NC(=O)C2CCC(C)CC2)c1 (configuration not stated) ?
FLuc modulator: -0.6%; SMN2 splice enh: -3.2%

Results for O=C(c1ccccc1Cl)N1CCN(S(=O)(=O)c2cccs2)CC1 ?
FLuc modulator: 0.8%; ELG1 genotox: 1.6%; NPC1 prom act: 0.7%; Rab9 prom act: 6.9%

What do the screens show for `COc1ccc2[nH]c(C(=O)N/N=C/c3ccc(O)cc3O)cc2c1`?
FLuc modulator: 10.7µM*; ELG1 genotox: 15.3%; NPC1 prom act: -36.2%; Rab9 prom act: -1.7%[1.84 µM]

How did CC(C)CCNC(=O)c1ccc(NC(=O)C2=CSCCO2)cc1 do in these assays?
FLuc modulator: inconclusive; ELG1 genotox: inconclusive; NPC1 prom act: 27.0%; Rab9 prom act: inconclusive

What do the screens show for `CC(C)=CCN1CCN(Cc2cnc(N3CCOCC3)s2)CC1CCO` (configuration not stated)?
FLuc modulator: 2.13µM*; ELG1 genotox: inconclusive; NPC1 prom act: 3.16µM*; Rab9 prom act: 2.82µM*

Results for Cn1c(=O)c(CCc2ccccc2)nc2cnc(Oc3ccccc3)nc21 ?
SMN2 splice enh: -17.1%

Results for CC(C)CCNC(=O)c1ccc(Cn2c(SCC(N)=O)nc3ccccc3c2=O)cc1 ?
FLuc modulator: -1.5%

How did CCCS(=O)(=O)Nc1cccc(-c2ccc3nnc(C)n3n2)c1 do in these assays?
FLuc modulator: 0.6%; ELG1 genotox: inconclusive; NPC1 prom act: -8.9%; SMN2 splice enh: 15.8µM*; Rab9 prom act: -1.5%

How did CCCCn1cc(S(=O)(=O)c2ccc(Cl)cc2)c(=O)c2cc(F)c(N3CCCCC3)cc21 do in these assays?
FLuc modulator: -0.3%

How did Cc1cc(C)c2sc(N(Cc3cccnc3)C(=O)CCS(=O)(=O)c3ccccc3)nc2c1 do in these assays?
FLuc modulator: -5.0%

How did CCOc1cc(C(=O)NC(=S)Nc2ccc(Cl)c(C(=O)O)c2)cc(OCC)c1OCC do in these assays?
FLuc modulator: -0.9%; ELG1 genotox: 0.6%; NPC1 prom act: -13.3%; Rab9 prom act: 0.8%

Screening data deposited in PubChem by National Center for Advancing Translational Sciences (NCATS).
